Screening data as filed in PubChem BioAssay.
UBC13 polyUb: UBC13 polyubiquitin chain formation inhibitors, primary screen, biochemical, TR-FRET, uHTS; inhibition, % at 20 µM; 0.47% of 330,000 active; in the data active = inhibition above about 45%, passing the limit was not always enough
Target sequence (P61088 whole entry, looked up): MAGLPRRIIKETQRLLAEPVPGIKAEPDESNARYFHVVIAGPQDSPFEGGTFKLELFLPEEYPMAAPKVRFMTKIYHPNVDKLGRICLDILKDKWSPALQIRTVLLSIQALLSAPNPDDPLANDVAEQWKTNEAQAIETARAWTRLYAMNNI
MEKK2mut PB1 HTS: MEK5 binding signal on mutant MEKK2 PB1, primary screen, biochemical, multiplex bead flow cytometry, Alexa488-MEK5. Alexa488-MEK5 binding to MEKK2 mutant. percent response, % at 10 µM. 0.35% of 290,000 active. AID 1530, 2009; in the data active = percent response above about 24%, passing the limit was not always enough
MEKK3 PB1 HTS: modulators of MEKK3-MEK5 PB1 binding, primary screen, biochemical, wildtype MEKK3, multiplex bead flow cytometry, Alexa488-MEK5. AID 1529, 2009. bead-based flow cytometry, Alexa488-MEK5 binding to MEKK3; actives lie on both sides; 0 = blocked by unlabeled MEK5, 100 = vehicle. 1.4% of 290,000 active. binding response (% of control), % at 10 µM;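 active = binding response more than 3 SD above or below the average of its plate-row segment, actives on both sides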;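 also: Alexa488 bead fluorescence after subtracting the streptavidin-only scavenger bead signal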
MEKK2wt PB1 HTS: modulators of MEK5 binding to wildtype MEKK2, primary screen, biochemical, multiplex bead flow cytometry, Alexa488-MEK5; 1.1% of 290,000 active; AID 1531, 2009; binding response (% of control), % at 10 µM; Alexa488-MEK5 binding to MEKK2 WT; actives lie on both sides; in the data active = binding response below about 67% or above about 130%
MEKK2wt confirm: modulators of MEK5 binding to wildtype MEKK2, confirmation, biochemical, single concentration, multiplex bead flow cytometry; shares compounds with MEKK3 PB1 HTS; Alexa488-MEK5 binding to MEKK2 WT; actives lie on both sides; binding response (% of control), % at 10 µM; 2.4% of 5,900 active; in the data active = binding response below about 16% or above about 210%; inactive = in between
MEKK2mut confirm: mutant MEKK2 PB1-MEK5 binding signal retest – biochemical, single concentration, multiplex bead flow cytometry, confirmation. shares compounds with MEKK3 PB1 HTS. Alexa488-MEK5 binding to MEKK2 mutant. percent response, % at 10 µM. 2% of 5,900 active; in the data active = percent response mostly above about 71%, no sharp cut-off; inactive = mostly below about 38%;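 also: higher means compound restores mutant binding toward wildtype level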
MEKK3-MEK5 inh: MEKK3 wild-type PB1 binding to MEK5, inhibitors, confirmation, biochemical, bead multiplex flow cytometry, single concentration, wildtype | shares compounds with MEKK3 PB1 HTS | Alexa488-MEK5 binding to MEKK3; hits give low values | binding response (% of control), % at 10 µM | 1.8% of 5,900 active | AID 1894, 2009;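 active = binding response below 72% of control, or above a set upper limit, though filed actives all read lower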;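 also: lower values mean stronger disruption of MEK5 binding to MEKK3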
Numbers stand for hits; [ ] = remark or other dose. Most compounds without a hit are left out; they make up all but 2.3% or so of the library.

Cc1ccc(C2CCN(C(=S)Nc3cccc(C)c3)C2)cc1 (centres undefined) was read as UBC13 polyUb inactive, MEKK2mut PB1 HTS inactive, MEKK3 PB1 HTS inactive and MEKK2wt PB1 HTS inactive.
Screening CC(=O)c1c[nH]c(C(=O)NCc2ccccc2Cl)c1 returned UBC13 polyUb inactive, MEKK2mut PB1 HTS inactive, MEKK3 PB1 HTS inactive and MEKK2wt PB1 HTS inactive.
Screening Cn1c(NCc2ccco2)nc2ccccc21 returned UBC13 polyUb inactive, MEKK2mut PB1 HTS inactive, MEKK3 PB1 HTS 16.0[inhibitor], MEKK2wt PB1 HTS 25.0[inhibitor], MEKK2wt confirm inactive, MEKK2mut confirm inactive and MEKK3-MEK5 inh inactive.
For O=C(CCC(=O)Nc1ccccc1)NNC(=O)COc1ccccc1 the results were UBC13 polyUb inactive, MEKK2mut PB1 HTS inactive, MEKK3 PB1 HTS inactive and MEKK2wt PB1 HTS inactive.
O=C(Nc1ccccc1)c1cccc(S(=O)(=O)Nc2ccccn2)c1 was read as UBC13 polyUb inactive, MEKK2mut PB1 HTS inactive, MEKK3 PB1 HTS 75.0[inhibitor], MEKK2wt PB1 HTS inactive, MEKK2wt confirm inactive, MEKK2mut confirm inactive and MEKK3-MEK5 inh inactive.
CC(C)Cc1ccc(C(C)C(=O)Nc2ccccc2O)cc1 (centres undefined) was read as UBC13 polyUb inactive, MEKK2mut PB1 HTS inactive, MEKK3 PB1 HTS inactive and MEKK2wt PB1 HTS inactive.
`O=C(O)CN1C(=O)C2C3CC(C2C1=O)C1C(c2ccc(F)cc2)c2sc(=O)[nH]c2SC31` (centres undefined) gave UBC13 polyUb inactive, MEKK2mut PB1 HTS inactive, MEKK3 PB1 HTS inactive and MEKK2wt PB1 HTS inactive.
`Cn1cc(C(=O)c2cccc(Cl)c2)cc1/C=N\O` gave UBC13 polyUb inactive, MEKK2mut PB1 HTS inactive, MEKK3 PB1 HTS 42[inhibitor], MEKK2wt PB1 HTS inactive, MEKK2wt confirm inactive, MEKK2mut confirm inactive and MEKK3-MEK5 inh inactive.
CN1CCCN(C(=O)CNC(=O)c2ccccc2Br)CC1 was read as UBC13 polyUb inactive.
Screening Cc1ccc(N2C(=O)N(CC(=O)Nc3c(C)cc(C)cc3Cl)C(=O)C2C)cc1 (centres undefined) returned UBC13 polyUb inactive.
COc1ccc(C)cc1S(=O)(=O)N1CCC(C(=O)N2CCN(C)CC2)CC1 was read as UBC13 polyUb inactive, MEKK2mut PB1 HTS inactive, MEKK3 PB1 HTS inactive and MEKK2wt PB1 HTS inactive.
`Cc1ccc(CC(=O)N2CCN(C(=O)c3ccco3)CC2)cc1` gave UBC13 polyUb inactive, MEKK2mut PB1 HTS inactive, MEKK3 PB1 HTS 49[inhibitor], MEKK2wt PB1 HTS inactive, MEKK2wt confirm inactive, MEKK2mut confirm inactive and MEKK3-MEK5 inh inactive.
For Cc1ccc(NS(=O)(=O)N(C)C)cc1 the results were UBC13 polyUb inactive, MEKK2mut PB1 HTS inactive, MEKK3 PB1 HTS 71[inhibitor], MEKK2wt PB1 HTS inactive, MEKK2wt confirm inactive, MEKK2mut confirm inactive and MEKK3-MEK5 inh inactive.
For COC(=O)C(F)(F)Sc1c(C)[nH]c2ccccc12 the results were UBC13 polyUb inactive, MEKK2mut PB1 HTS inactive, MEKK3 PB1 HTS 79[inhibitor], MEKK2wt PB1 HTS inactive, MEKK2wt confirm inactive, MEKK2mut confirm inactive and MEKK3-MEK5 inh inactive.
`CCCCCOc1ccc(CSC(=N)N)cc1[N+](=O)[O-]` gave UBC13 polyUb inactive, MEKK2mut PB1 HTS 34, MEKK3 PB1 HTS inactive, MEKK2wt PB1 HTS 148, MEKK2wt confirm inactive, MEKK2mut confirm inactive and MEKK3-MEK5 inh inactive.
Screening O=C(NC1CCCC1)C1CCN(S(=O)(=O)c2cccc3cccnc23)CC1 returned UBC13 polyUb inactive, MEKK2mut PB1 HTS inactive, MEKK3 PB1 HTS inactive and MEKK2wt PB1 HTS inactive.
Cc1ccc(C(=O)OCC(=O)NC2CCCCC2)s1 was read as UBC13 polyUb inactive, MEKK2mut PB1 HTS inactive, MEKK3 PB1 HTS inactive and MEKK2wt PB1 HTS inactive.
For CC(C)=CCC/C(C)=C/CC(C)(C)CNCCN1CCNCC1 the results were UBC13 polyUb inactive, MEKK2mut PB1 HTS inactive, MEKK3 PB1 HTS inactive, MEKK2wt PB1 HTS 163, MEKK2wt confirm inactive, MEKK2mut confirm inactive and MEKK3-MEK5 inh inactive.
COC(=O)CCC(=O)OC1(C)C(=O)C2=CN(CCCOC(C)C)C(c3ccc(OC)cc3)=CC2=C(Br)C1=O (centres undefined) was read as UBC13 polyUb inactive, MEKK2mut PB1 HTS inactive, MEKK3 PB1 HTS inactive, MEKK2wt PB1 HTS -8.0[inhibitor], MEKK2wt confirm inactive, MEKK2mut confirm inactive and MEKK3-MEK5 inh inactive.
For CCOc1cc(N2CCCC2)ccc1[N+](=O)[O-] the results were UBC13 polyUb inactive, MEKK2mut PB1 HTS inactive, MEKK3 PB1 HTS 133, MEKK2wt PB1 HTS inactive, MEKK2wt confirm inactive, MEKK2mut confirm inactive and MEKK3-MEK5 inh inactive.
For O=C(CSc1ccc(C(F)(F)F)cc1[N+](=O)[O-])Nc1ccc2ccccc2c1 the results were UBC13 polyUb inactive, MEKK2mut PB1 HTS inactive, MEKK3 PB1 HTS 194, MEKK2wt PB1 HTS inactive, MEKK2wt confirm inactive, MEKK2mut confirm inactive and MEKK3-MEK5 inh inactive.
`COCCn1c(SCC(=O)Nc2nnc(C)s2)nnc1-c1ccoc1C` gave UBC13 polyUb inactive, MEKK2mut PB1 HTS inactive, MEKK3 PB1 HTS 129, MEKK2wt PB1 HTS inactive, MEKK2wt confirm inactive, MEKK2mut confirm inactive and MEKK3-MEK5 inh inactive.
Screening CC(C)(C)n1nnnc1C(c1cccnc1)N(Cc1ccccc1)Cc1cccs1 (centres undefined) returned UBC13 polyUb inactive, MEKK2mut PB1 HTS inactive, MEKK3 PB1 HTS 2.0[inhibitor], MEKK2wt PB1 HTS 2.0[inhibitor], MEKK2wt confirm inactive, MEKK2mut confirm inactive and MEKK3-MEK5 inh inactive.
`COCCCN(C(C)=O)c1nc(-c2ccc(OC)cc2)cs1` gave UBC13 polyUb inactive, MEKK2mut PB1 HTS inactive, MEKK3 PB1 HTS inactive and MEKK2wt PB1 HTS inactive.
Screening CC(Nc1nc(-c2ccccc2)nc2ccccc12)c1ccccc1 (centres undefined) returned UBC13 polyUb inactive, MEKK2mut PB1 HTS inactive, MEKK3 PB1 HTS inactive and MEKK2wt PB1 HTS inactive.
`Cc1c(Cl)cccc1NC(=O)c1ccc(-n2ccnc2)nc1` gave UBC13 polyUb inactive, MEKK2mut PB1 HTS inactive, MEKK3 PB1 HTS 49[inhibitor], MEKK2wt PB1 HTS 50[inhibitor], MEKK2wt confirm inactive, MEKK2mut confirm inactive and MEKK3-MEK5 inh inactive.
`Cn1cc(S(=O)(=O)N2CCOCC2)cc1C(=O)O` gave UBC13 polyUb inactive.
